# Assays:
# Test in all cases: PBM binding z-score (relative to random genomic background probes); higher = stronger binding; sequences stand for … in GC…GCGATTGACAGCGTAGAATGAAGG
# [1] = system: FXR:RXRa (NR concentration 270 nM, RXRa partner concentration 90 nM)
# Summary of the method: (§1)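 Each nuclear receptor dimer, without ligand, was incubated for 1 h on custom Agilent 4×180K protein-binding microarrays. Binding was detected with antibodies against each partner (one per run), and scanned fluorescence was regression-normalized. The binding z-scores are referenced to random human genomic background probes.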
# [2] = system: LXRa:RXRa (NR concentration 270 nM, RXRa partner concentration 90 nM)
# Summary of the method: as §1
# [3] = system: LXRa homodimer (NR concentration 270 nM)
# Summary of the method: as §1
# [4] = system: LXRb:RXRa (NR concentration 270 nM, RXRa partner concentration 90 nM)
# Summary of the method: as §1
# [5] = system: LXRb homodimer (NR concentration 270 nM)
# Summary of the method: as §1
# [6] = system: PPARa:RXRa (NR concentration 270 nM, RXRa partner concentration 90 nM)
# Summary of the method: as §1
# [7] = system: PPARg:RXRa (NR concentration 180 nM, RXRa partner concentration 90 nM)
# Summary of the method: as §1
# [8] = system: PPARg:RXRa 270nM:90nM, anti-RXR (NR concentration 270 nM, RXRa partner concentration 90 nM)
# Summary of the method: as §1
# [9] = system: PPARg:RXRa 30nM:10nM, anti-RXR (NR concentration 30 nM, RXRa partner concentration 10 nM)
# Summary of the method: as §1
# [10] = system: PPARg:RXRa 90nM:30nM, anti-RXR (NR concentration 90 nM, RXRa partner concentration 30 nM)
# Summary of the method: as §1
Sequence,PBM binding z-score [1],PBM binding z-score [2],PBM binding z-score [3],PBM binding z-score [4],PBM binding z-score [5],PBM binding z-score [6],PBM binding z-score [7],PBM binding z-score [8],PBM binding z-score [9],PBM binding z-score [10]
TCTCGGAGGACACGAAAGGTCAGACCTCGACATC,3.09,3.69,3.12,3.51,-0.0358,3.57,1.38,2.68,2.63,2.67
CCAACTAGGTCATCCAGGACAGTGAATACATTGA,3.96,2.83,1.3,2.48,0.7,4.41,6.66,5.59,2.96,4.83
TCTGATAGGTCAACGATGGTCAGCTAATCTGCTA,5.29,4.83,0.975,3.31,0.737,4.76,3.47,4.48,3.79,4.21
CCGACTGGGGCAAGGTAACCATAACGCACAGCCA,-0.249,-0.173,-0.437,-0.227,-0.817,0.552,1.47,1.14,-0.222,0.712
CCCAGTAGGTTATGGGGCATTCAGGCAACGGTGA,0.192,0.622,-0.205,-0.0107,-0.618,2.63,5.2,5.47,4.14,5.66
GGAACGAGGGCAAAGTTGATAGTATCTGTCGACG,1.26,0.763,-0.348,0.972,-0.379,4.02,6.9,7.32,6.78,7.32
AGAACGAGGGCACGCTGGGTTGATAGCAGAGTAG,1.04,0.969,-0.399,0.12,-0.802,2.11,2.01,1.91,0.228,1.15
ATCTCTAGATAAAAGTTCAGTGAATCCCGAGGAT,0.0145,0.704,1.41,0.746,0.367,1.59,1.74,3.39,1.72,3.2
TCGGGTAGGTTAGGGGCATTCAGAATGGCGTCGA,1.49,1.32,0.575,2.21,1.8,1.85,0.499,1.7,1.98,1.74
TCATATAGGTAATACTGGTGAAAGTCGGCATCTA,0.82,1,0.397,0.738,0.101,1.29,0.902,2.27,3.82,3.28
CAAACTAGGTCAAGAGTTCAAAGTCCGCTTCCCG,5.67,5.69,6.24,4.15,1.05,6.1,9.08,7.81,6.8,8.19
ATCTCTAGGTAAATTTCAGTGAAAGATCGATAGA,0.175,0.31,0.359,0.199,0.934,0.102,0.408,0.671,0.581,0.833
CCTGCTAGGTGAATGGTCAGCTAAAGCAGCTCGC,-0.48,-0.375,-0.807,-0.625,-0.989,1.25,2.89,4.11,2.1,3.81
CGAACGAGGGCATGAGTTGATAGAAAATGCCGAT,0.363,0.324,-0.393,0.256,-0.832,1.58,1.42,1.33,0.36,0.956
GCAGACAGGTGAAACGCCGGTAACTCAGGGTGGC,-0.365,-0.144,-0.611,-0.313,-0.77,0.601,0.303,-0.0478,-0.502,-0.552
AGAACGAGGTCAATGAGTTGATAGCACGGGTGGC,7.39,5.21,0.873,4.04,1.3,5.6,6.36,6.01,3.19,5.11
CAAACTAGGACACCGGAAGGTCAAAGTCCGCATG,3.19,3.23,3.38,3.19,0.695,4.46,4.72,4.54,1.9,3.7
ACAATGAGGTTATACGTAGATCAGGGAAGAAAGT,2.38,2.12,-0.0615,1.59,0.813,2.93,1.84,1.69,0.688,0.925
CCTACTGGGTCAAGGTCATTGATCAGTCAAAGCA,6.14,5.13,2.13,4.83,0.0227,6.04,8.59,7.05,5.09,6.81
GCAGACAGGTGAAACGCAGGTAACTCAGGGTGGC,-0.388,0.00311,-0.515,-0.48,-1,0.864,0.383,-0.117,-0.52,-0.467
AGTCAAAGTGCACTAGGTAACGTAAGATTCAGCT,-0.308,-0.0298,-0.372,-0.0247,-0.424,1.85,3.36,3.28,1.04,1.89
TGTCAAAGTTCAAAGGTAAGGTAAGTATCCACAC,7.21,6.56,4.78,4.45,1.75,5.46,8.72,7.6,5.24,7.45
CCGAGCAGGTTATGGGGCATTCAGGCAACGGTGA,0.101,0.177,-0.511,0.325,-0.148,1.45,0.617,1.24,-0.414,0.762

# From the supplement of paper PMC6555819
